What all share (experiment): NCI-60 one-dose screen, 48 h (100 = growth as untreated, 0 = no growth, -100 = all killed)
What all share (details): 10 µM

Assay [1] deals with T-47D breast.
Assay [2] concerns BT-549 breast.
The test system of assay [3] is MDA-MB-435 melanoma.
The subject of assay [4] is SW-620 colon.
For assay [5], the system named is MCF7 breast.
The test system of assay [6] is HCT-116 colon.
Assay [7] relates to HCC-2998 colon.
Assay [8] relates to KM12 colon.
The test system of assay [9] is MDA-MB-468 breast.

This note sets out measurements from PubChem BioAssay (NCI).

SMILES strings stand for the structures. About 83,000 compounds went through this panel and 20% of them were active in at least one assay; those are over-represented in the sample as a whole.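 Cell lines were cultured in 96-well plates, exposed to a single compound concentration, and assessed for percent growth 48 hours later.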 Values without a mark were called inactive. Active and inactive are the calls of the source. The calls were made as follows: active = growth percent below 10; inactive = the rest.

In the case of `O=C(O)CCCCCCCCCCN1C(=O)/C(=C/c2cnc(-c3ccccc3)s2)SC1=S`, the growth in assay [1] was 74.2%; in assay [2], 106%; in assay [3] it was 87%; in assay [4], 44.1%; in assay [5] it was 28.8%; in [6] it was 31.8%. For the same compound, the growth is 124% in [7], 24.6% in assay [8] and 90.9% in assay [9].

With `CCN1CCN(Cc2ccc(C(=O)Nc3cccc(-c4cn(-c5ccc6oc(=O)ccc6c5)nn4)c3)cc2C(F)(F)F)CC1`, the growth in assay [1] was 82.9%; in [2], -79.2% (active); in [3] it was -100% (active); in assay [4], -100% (active); in assay [5], -100% (active); in [6], -100% (active). In addition, the growth in assay [7] is -100% (active); in [8], -100% (active); in assay [9], -82.4% (active).

Consider `O=c1c2ccccc2nc(COc2ccccc2)n1/N=C/c1ccc(N2CCCC2)cc1`, for which the growth in assay [1] was 57.7%; in [2], 84.8%; in [3], 99.5%; in [4], 109%; in [5] it was 87.6%; in [6], 79.5%. The values for the growth in [7], in assay [8] and in [9] were 106%, 96.7% and 137%, respectively.

On to `CN1C(=O)N(C)C2SC(N/N=C/c3ccccc3)=NC21` (centres undefined), for which the growth in assay [1] was 69.5%; in assay [2], 58.7%; in [3] it was -13.7% (active); in assay [4] it was 38.3%; in assay [5], 41%; in assay [6] it was 51.5%. Besides, the growth in assay [7] is 81.9%; in assay [8] it was 46.7%; in assay [9], 10% (active).

With `O=C(Cn1nc(-c2ccccc2)ccc1=O)NN1C(=O)c2ccccc2C1=O`, the growth is 96.2% in [1]; 110% in assay [2]; 107% in assay [3]; 115% in assay [4]; 81.7% in assay [5]; 106% in assay [6]. Further, the values for the growth in assay [7], in assay [8] and in assay [9] were 108%, 103% and 92.3%, respectively.

Regarding `CCOC(=O)C1=C(N)N(c2ccc(Cl)cc2)C2=C(C(=O)CC(C)(C)C2)C1c1ccc(N2CCOCC2)cc1` (centres undefined), the growth was 90.8% in [1]; 23.8% in [2]; 101% in assay [3]; 107% in assay [4]; 93.2% in assay [5]; 99.2% in assay [6]. The results for the growth in [7], in assay [8] and in [9] were 103%, 107% and 84.2%, respectively.

Consider `COc1cc2oc(-c3cccc(C(=O)Nc4ccc(Cl)cc4)c3)cc(=O)c2c(OCCNC(=O)CNC(=O)OC(C)(C)C)c1OC`, for which the growth in assay [1] is 59%; in assay [2] it was 51.2%; in assay [3], 66.7%; in assay [4], 110%; in assay [5], 42%; in assay [6], 41.6%. Besides, the values for the growth in assay [7], in [8] and in assay [9] were 102%, 48.6% and 67.4%, respectively.

Take `O=C(c1ccc(O)cc1)C1[C@H](c2ccccc2Br)[C@@H](c2ccccc2)NC12C(=O)Nc1ccc(Br)cc12` (some centres undefined): the growth in assay [1] is 61.7%; in [2] it was 55.6%; in [3] it was 33.8%; in assay [4], 50.9%; in [5] it was 7.04% (active); in assay [6], 61.6%. Moreover, the values for the growth in [7], in [8] and in assay [9] were -13.8% (active), 18.4% and -25.6% (active), respectively.

As for `O=C(CSc1nnc(-c2ccc3nc(-c4ccc(Cl)cc4)[nH]c3c2)o1)Nc1ccc(Cl)cc1`, the growth is 28% in [1]; -65.1% (active) in assay [2]; -65.8% (active) in [3]; -69.9% (active) in [4]; -72.7% (active) in [5]; -48.9% (active) in assay [6]. Moreover, the growth in [7] is 18.5%; in assay [8] it was -12.8% (active); in [9], -48.4% (active).

For `C=C1CCC2C3(C)COC(c4c(F)cccc4F)OC3CCC2(C)C1C/C=C1/C(=O)OCC1O` (centres undefined), the growth in [1] is 1.57% (active); in assay [2], -78.4% (active); in assay [3], -9.65% (active); in assay [4], -41.4% (active); in assay [5], -12.6% (active); in assay [6], -59.2% (active). Further, the growth in assay [7] was -65% (active); in assay [8] it was -67.5% (active); in [9] it was -24% (active).

`CN1CCN(c2ccc(C(=O)/C=C/c3ccc(OC(F)F)cc3)cc2)CC1`: the growth was 55% in assay [1]; 19.2% in assay [2]; -37.3% (active) in assay [3]; -32.8% (active) in [4]; -71.7% (active) in [5]; -62.5% (active) in [6]. The results for the growth in assay [7], in assay [8] and in assay [9] were -48.9% (active), 6.74% (active) and -60.7% (active), respectively.

Turning to `COc1cc2c3c(n(CCCN4CCOCC4)c(=O)c2cc1OC)-c1nc2c(cc1C3=O)OCO2`, the growth in assay [1] was 14.5%; in assay [2], 4.91% (active); in assay [3], 16.4%; in [4], 22.2%; in assay [6], 15.6%; in assay [7], 37.7%. The growth in assay [8] was 32.1%; in assay [9], -29% (active).

For the compound `CC(=C(c1ccc(OCCN2CCCCC2)cc1)c1ccc(OCCN2CCCCC2)cc1)c1ccccc1`, the growth in [1] is -20.3% (active); in assay [2] it was 110%; in assay [3], -66% (active); in assay [4] it was 12.3%; in assay [6] it was 14.3%; in [8], 24.4%. Moreover, in assay [9], the growth is 37.4%.

With `CCOC(=O)C1=C(N)N(c2ccccc2)C2=C(C(=O)CC(C)(C)C2)C1c1ccccc1OC` (centres undefined), the growth was 92.7% in assay [1]; 105% in assay [2]; 112% in [3]; 107% in assay [4]; 101% in [6]; 101% in assay [7]. In addition, the growth in [8] is 113%; in assay [9], 88.7%.

On to `Cc1ccc(/C=C/C(=O)c2ccc(S(=O)(=O)NCCNc3nc(Nc4ccc(F)cc4)nc(N(C)C)n3)cc2)cc1`, for which the growth is 24.8% in assay [1]; 64.6% in assay [2]; -23% (active) in assay [3]; -8.7% (active) in assay [4]; -51.7% (active) in assay [6]; -11.9% (active) in assay [7]. The growth in assay [8] is -53.8% (active); in [9], -2.81% (active).

Regarding `N#Cc1ccc(-c2nn(-c3ccc(C(=O)O)cc3)cc2CNc2cccc(Br)c2)cc1`, the growth in [1] is 35.4%; in assay [2] it was 1.51% (active); in [3], 59%; in assay [4], 61.2%; in [6], 19.9%; in assay [7], 4.19% (active). In addition, the growth in [8] is 22.4%.

In the case of `O=c1[nH]c2ccccc2cc1CSc1ccc(Nc2nccc(-c3ccc(Cl)cc3)n2)cc1`, the growth in [1] was -10.3% (active); in assay [3], 9.58% (active); in [4] it was 2.67% (active); in assay [5], -5.81% (active); in [6] it was -38.6% (active); in assay [7], 14.6%. Further, the growth in assay [8] is 23%.

On to `O=C(c1ccccc1)n1ccc(-c2cc3cc(Br)ccc3oc2=O)n1`, for which the growth is 1.35% (active) in assay [1]; 39.2% in assay [2]; 48.9% in assay [3]; 45.8% in [4]; 16% in assay [6]; 17% in [7]. For the same compound, the growth in [8] is 27.9%; in assay [9] it was -25.9% (active).

In the case of `CC1=C2C(=C[C@@](C)(COCOCCCl)[C@@H]2O)C(=O)[C@](C)(O)C12CC2`, the growth in assay [1] is -15.8% (active); in assay [3] it was -81.1% (active); in assay [4], 0.591% (active); in assay [5], -46.2% (active); in assay [6], 12.6%; in assay [7], -91.7% (active). Further, the growth in assay [8] was 0.906% (active).

Consider `O=C(Cn1nc(-c2ccccc2)ccc1=O)NNC(=S)NC1CCCCC1`, for which the growth in [1] was 82%; in [2], 111%; in assay [3], 110%; in assay [4], 113%; in [6], 112%; in assay [7] it was 114%. In addition, the growth in assay [8] was 109%; in assay [9], 103%.

As for `CCCCCCCCCCCCCCCCCCCC(=O)NCCc1c[nH]c2ccc(OC(=O)NOCCOCCOCCOCCOCCOCCOCCOCCOCCOCCOCCOCCOCCOCCOCCOCCOCCOCCOCCOCCOCCOCCOC)cc12`, the growth in [1] was -8.69% (active); in [2] it was -12.7% (active); in [3], 17.2%; in assay [4], 26.6%; in assay [6] it was -21.7% (active); in [7] it was -2.45% (active). Moreover, the figures for the growth in assay [8] and in assay [9] were 14.9% and -14.7% (active), respectively.

With `CCCn1c(=O)c2[nH]c(-c3ccc(OCc4nc5ccc(F)cc5[nH]4)cc3)nc2n(CCC)c1=O`, the growth in assay [1] was -17.8% (active); in assay [2], 6.64% (active); in assay [3], 47.8%; in [4] it was 17.1%; in assay [6], 3.12% (active); in assay [7], 83.2%. Moreover, the growth in assay [8] was 55.7%; in [9], -12.7% (active).

For the compound `CCOP(=O)(OCC)O[C@H]1CCC(=O)[C@@H]2[C@H]1[C@H]1C[C@@H]3[C@@]4(C)CCCC(C)(C(=O)OC)[C@@H]4CC[C@@]23C=C1C(C)C` (some centres undefined), the growth in [1] is 42.1%; in assay [2], 54.9%; in [3], 52%; in [4], 56.1%; in assay [6], 32.8%; in [7], 58.9%. Further, the growth in [8] was 50.9%; in assay [9] it was 7.96% (active).

`COc1cc(/C=C/C(=O)c2ccc(NC(=O)CN3C(=O)NC(C)(c4ccccc4)C3=O)cc2)cc(OC)c1OC` (centres undefined): the growth in [1] was 33.9%; in assay [2], 10.9%; in [3], 7.31% (active); in assay [4], 8.07% (active); in assay [6], -69.7% (active); in assay [7] it was 10%. Also, the growth in assay [8] was -6.47% (active); in assay [9], -23.1% (active).

Turning to `N#Cc1c(-c2ccc(F)cc2)nc(SCc2ccc(F)cc2)nc1N1CCOCC1`, the growth in assay [1] was 73.2%; in [2], 64.3%; in [3], 93.5%; in [4] it was 85.5%; in assay [6] it was 66%; in [7], 87.4%. Also, the growth in assay [8] is 87.2%; in assay [9], 62.1%.

As to `COC(=O)CC1CC1C1Cc2c(nc(N(C)S(C)(=O)=O)nc2C(C)C)-c2ccc(F)cc21` (centres undefined), the growth in [1] is 63.8%; in [2], 64.8%; in [3] it was 87.2%; in assay [4], 66%; in [6], 44.4%; in [7], 101%. In addition, the growth is 76.2% in assay [8] and 74.9% in [9].

With `CS(=O)(=O)Nc1ccc(-c2ccc3c(c2)ncn3-c2ccc(NC(=O)Nc3ccc(Cl)c(C(F)(F)F)c3)cc2)cc1`, the growth is -31.2% (active) in [1]; -83.8% (active) in assay [2]; -85.4% (active) in assay [3]; -67% (active) in assay [4]; -87.7% (active) in assay [6]; -73.6% (active) in assay [7]. For the same compound, the results for the growth in assay [8] and in [9] were -57.8% (active) and -50.7% (active), respectively.

As to `Cc1ccn2c(C(=O)c3ccccc3)cc(-c3cc(-c4ccc(N(C)C)cc4)c(C#N)c(N)n3)c2c1`, the growth in assay [1] is 63.6%; in assay [2] it was 58.1%; in assay [3], 78.8%; in assay [4] it was 69.7%; in assay [6] it was 63.4%; in assay [7], 92%. For the same compound, the growth was 74% in [8] and 50.7% in assay [9].

As to `COc1cc(NC(=O)c2cc(-c3ccc(F)cc3F)ccc2O)cc(OC)c1OC`, the growth is -10.1% (active) in assay [1]; 4.31% (active) in [2]; 36.2% in assay [3]; 55.3% in assay [4]; 42.5% in assay [6]; 63.9% in assay [7]. For the same compound, the results for the growth in [8] and in [9] were 29.8% and 15%, respectively.
